# Test results from ChEMBL document CHEMBL3988442, “University of Dundee, Small-Polar-MMV Screening Library” (2021).
# Columns and labels:
# [1] = target: T1, Aspartate--tRNA(Asp/Asn) ligase (Mycobacterium tuberculosis (strain ATCC 25618 / H37Rv)) (UniProt P9WFW3); assay: Assay for Asp RNA synthetase-1 from Mycobacterium tuberculosis; format: functional; parameters: scale not given: direction of the effect not stated beside the values; settings: 30 µM; also: in the data most compounds retested in dose-response had high values
# T1 sequence (whole entry): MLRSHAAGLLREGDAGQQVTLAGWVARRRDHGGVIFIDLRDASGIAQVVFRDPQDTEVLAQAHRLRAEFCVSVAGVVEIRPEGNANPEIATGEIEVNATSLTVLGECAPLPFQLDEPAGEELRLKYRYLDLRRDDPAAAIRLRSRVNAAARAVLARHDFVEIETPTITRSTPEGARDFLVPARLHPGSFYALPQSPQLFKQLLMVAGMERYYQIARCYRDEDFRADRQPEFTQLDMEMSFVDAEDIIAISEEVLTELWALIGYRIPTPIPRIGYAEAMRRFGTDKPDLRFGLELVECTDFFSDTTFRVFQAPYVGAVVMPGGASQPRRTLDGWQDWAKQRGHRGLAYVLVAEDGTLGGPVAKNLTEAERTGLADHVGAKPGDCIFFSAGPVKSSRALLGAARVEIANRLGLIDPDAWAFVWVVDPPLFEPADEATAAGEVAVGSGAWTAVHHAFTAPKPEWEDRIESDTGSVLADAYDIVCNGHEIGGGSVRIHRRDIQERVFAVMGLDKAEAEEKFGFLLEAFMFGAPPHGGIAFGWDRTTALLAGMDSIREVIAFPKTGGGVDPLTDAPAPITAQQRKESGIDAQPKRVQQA
# [2] = target: Shiga toxin 2 (Escherichia coli O157:H7) (UniProt P09385+P09386); assay: E. coli 0.157:H7 Shiga Toxin SOP - stx2 screening assay; format: functional; parameters: scale not given: direction of the effect not stated beside the values; settings: 30 µM
SMILES,Percent Effect [1] [%],Percent Effect [2] [%]
COc1cc(N2CCCC(c3nccn3Cc3cscn3)C2)nc(N)n1 (stereo not given),-2.33,14.5
CC(NCc1ccc(F)cc1)c1ccc(OCC(=O)NC2CC2)cc1 (stereo not given),0.888,-19.1
Cc1cncc(C2CCCN(C(=O)c3cccn3C)C2)n1 (stereo not given),1.84,-12.2
O=C(Cn1ccc2c(Cl)cccc21)N[C@@H](C(=O)O)c1ccccc1,-6.24,-13.8
CN1CC(=O)N(c2cccnc2)CC12CCN(C(=O)c1cccnc1)C2 (stereo not given),4.16,-12
O=C([C@H]1COC[C@H]2CN(Cc3ccco3)C[C@H]21)N1CCCO1,6.23,-30.2
CSc1ncccc1C(=O)NCc1ccc(CS(=O)(=O)NC(C)C)cc1,4,6.55
COc1ccc(C(=O)N(C)Cc2nnc3ccccn23)c(OC)c1,0.49,24.6
COc1ccc(CC(=O)N2C[C@@H]3COC[C@]3(CN(C)C)C2)cc1,-5.29,-4.41
CN(C(=O)Cc1ccc(NC(=O)NC2CCC2)cc1)c1ccccc1,-0.27,-9.88
CC(C(=O)Nc1ccc(N2CCCC2)nc1)n1ccnc1 (stereo not given),1.62,-37.2
CN(C)c1cc(CNC(=O)c2ccc(F)cc2F)ccn1,-4.92,-51.7
Cc1nc(C)n(C2CCCN(C(=O)Cc3n[nH]c4ccccc34)C2)n1 (stereo not given),2.55,-3.54
CCC(O)CN1CCN(C(=O)c2sccc2OC)CC1 (stereo not given),0.995,-39.9
CN(C)C(=O)NC[C@H]1OC[C@@H]2CCN(Cc3ccoc3)C[C@@H]21,1.28,-22.6
COCCN1CCN(CCS(=O)(=O)C(F)(F)F)CC1C (stereo not given),-2.33,96.7
Cc1cnn(CC2CCCN2C(=O)c2ccc(OC(C)C)nc2)c1 (stereo not given),-4.48,-35
CC(C)S(=O)(=O)N1CCC(c2cc3n(n2)[C@@H](C(F)(F)F)C[C@@H](C)N3)C1 (stereo not given in full),-2.54,-27.2
COc1ccc(C2CC(=O)Nc3c2cnn3C)cc1 (stereo not given),-0.607,-21.4
O=c1nc(SCc2ccncc2)c2c(n1CCO)CCCC2,-6.81,-5.81
CN(C)CC1CN(Cc2cccc(C(=O)N(C)C)c2)CCO1 (stereo not given),-3.06,-24.2
Cc1cc(C)nc(CCNC(=O)[C@H]2CNC[C@@H](C(=O)N3CCCC3)C2)n1,-2.14,-37.4
COc1cc(CNCc2c(C)nn(C)c2N(C)C)ccc1C,-3.09,9.03
CCn1cnnc1C1CCN(C(=O)c2ccccc2OC)CC1,-4.13,14.1
Cc1cc(N(C)Cc2noc(C)n2)n2nc(C)c(C)c2n1,-0.251,-8.78

SMILES,Percent Effect [1] [%],Percent Effect [2] [%]
Cc1cnc(N2CCCC3(CCN(Cc4csc(C)n4)C3=O)C2)nc1 (stereo not given),6.32,-0.084
CN(c1ccc(C(=O)NCCCN2CCOCC2)c(Cl)c1)S(C)(=O)=O,-4.13,-32.5
Cc1nc(N2CCOCC2)nc2c1CCN(Cc1cccnc1)CC2,2.91,-7
COCc1cccc(NC(C)C(=O)N(C)Cc2ccccc2)c1 (stereo not given),-0.212,-8.1
CCC(C)(C)NC(=O)Cn1nc(C)nc1-c1cccc(C)c1,1.4,5.46
COCC(=O)N1CCCn2c(CN3CCCCC3)nnc2C1,1.5,-19.1
COc1ccc(-c2nc(CN3CCN(CCO)CC3)co2)cc1,-0.607,-96.9
O=C(NCCCn1cncn1)NCC(c1ccco1)N1CCCCC1 (stereo not given),7.12,18.2
CCc1nc(C2CCCN2CCn2cncn2)no1 (stereo not given),0.0232,-0.231
Cc1ccc(N2CC[C@H]3O[C@@H](C(=O)NCc4ccco4)CC[C@H]32)nn1,12.5,-10.5
Cn1cc(C(=O)NC2CCN(Cc3ccn(C)c(=O)c3)CC2)cn1,1.68,-28
Cc1ncc(-c2ccnc(N3CCN(C)CC3)n2)c(-c2cccnc2)n1,4.45,-20.4
Cc1cnn(CC(C)NCc2csc(-c3ccsc3)n2)c1 (stereo not given),-7.44,-28
COc1cc(CN2CCN(c3cccc(OC)c3)C(=O)C2)cc(OC)c1,-1.98,-8.17
Nc1nc(C2CCN(C(=O)c3cscn3)CC2)cs1,2.54,-10.9
CCN1CC2(CCC1=O)CCN(C(=O)c1ccc(Cl)cc1O)CC2,-1.67,-16.7
COc1ccccc1C(O)CNC(=O)NCc1cccnc1OC (stereo not given),-0.742,9.52
Cc1ccccc1NS(=O)(=O)c1cc2c(c(C(=O)O)c1)OCCO2,-0.815,29.1
Cc1cccc(-n2cc(C(=O)N3CCCC(n4ccnc4)C3)nn2)c1 (stereo not given),1.58,7.71
CC1=Nc2c(c(=O)[nH]n2C(C)C)C(c2ccccc2)S1 (stereo not given),1.45,1.24
O=C(c1cc(=O)[nH]c(=O)[nH]1)N1CCCCC1c1nc2cc(F)ccc2[nH]1 (stereo not given),-0.139,9.59
Cc1ncsc1C(=O)NC1CCN(Cc2cccnc2)CC1,-7.07,-58.8
COc1ccc(C2CCCCCN2S(=O)(=O)N(C)C)cc1 (stereo not given),-8.89,-9.69
Cc1ccc(CN2CCc3ncnc(-c4ccc(F)cc4)c3CC2)o1,5.12,-19.5
COCC1Cn2nnc(-c3cnn(C)c3)c2CN1Cc1ccco1 (stereo not given),0.436,-1.07
